# Measurements from PubChem BioAssay (NCATS).
# A number with no mark means an inactive call. Records with an inconclusive call do not appear. A call without a number means that no potency is given here. Calls of active or inactive are those of the source. Unless noted, calls follow the shape of the dose curve; as a rule, active = well fitted curve in the direction sought with a large enough effect; inconclusive = small, poorly fitted or top-dose-only effect, or another doubt; inactive = no such curve, though single readings can be large; an effect the other way counts as inactive or inconclusive.
# How the values were obtained:
# Tov-21-G = test: Primary qHTS to identify gynecologic anti-cancer compounds using libraries of approved drugs and bioactive compounds (AID 1345084); settings: Gynecologic cancer cell panel viability, ATPlite luminescence, 48 h; series mostly up to 57.5 µM; also: nearly all actives have a fitted effect of over 55% in size; also: potency is read from the fitted curve at half-maximal effect
# How it was run: (§1)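 Five-point cytotoxicity, 48 h drug exposure at 37 C, 5% CO2, on cells seeded 16 h beforehand. ATP content read by ATPlite luminescence.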
# Tov112D = test: as above; settings: Gynecologic cancer cell panel viability, ATPlite luminescence, 48 h; series mostly up to 57.5 µM
# How it was run: as §1
# SKOV3 = test: as above; settings: Gynecologic cancer cell panel viability, ATPlite luminescence, 48 h; series mostly up to 57.5 µM
# How it was run: as §1
# [1] = qHTS assay to identify inhibitors of the type 1 interferon - major histocompatibility complex class I in skeletal muscle: Counter screen cell viability and HiBit confirmation (AID 1347412); settings: iHSKM muscle cells + IFN-b, HiBiT or CellTiter-Glo, 24 h; for activity change, negative = inhibition: at 45.9 µM (top of the series); also: potency is read from the fitted curve at half-maximal effect; as to all read-outs here: nearly all actives have a fitted effect of over 60% in size
# How it was run: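 HLA-B*08:01–HiBiT knock-in immortalized human myoblasts (C25cl48) stimulated with 4.0 ng/ml human IFN-beta and dosed with compound in a 12-point 1:3 titration (top final 46 uM). After 24 hrs at 37 C, HiBiT lytic luminescence or CellTiter Glo ATP read out.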
# astro = test: Drug repurposing screens with cells derived from glioblastoma tumor samples (AID 1345199); settings: viability, ATP luminescence, 48 h; series mostly up to 91.6 µM; also: nearly all actives have a fitted effect of over 40% in size
# How it was run: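 Four patient lines of CD133+ GBM neurospheres were screened at several concentrations; hits were retested in those lines plus three slower-growing GBM lines, using 48-hour treatment and ATP-based viability.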
# [2] = target: Nuclear receptor subfamily 1 group I member 2 (Rattus norvegicus) (UniProt Q9R1A7); test: qHTS assay for small molecule activators of the rat pregnane X receptor (rPXR) signaling pathway (AID 651751; call rule not given here); settings: rPXR reporter cells, luciferase (One-Glo), 24 h
# Nuclear receptor subfamily 1 group I member 2 (Rattus norvegicus), sequence (Q9R1A7 whole entry, looked up): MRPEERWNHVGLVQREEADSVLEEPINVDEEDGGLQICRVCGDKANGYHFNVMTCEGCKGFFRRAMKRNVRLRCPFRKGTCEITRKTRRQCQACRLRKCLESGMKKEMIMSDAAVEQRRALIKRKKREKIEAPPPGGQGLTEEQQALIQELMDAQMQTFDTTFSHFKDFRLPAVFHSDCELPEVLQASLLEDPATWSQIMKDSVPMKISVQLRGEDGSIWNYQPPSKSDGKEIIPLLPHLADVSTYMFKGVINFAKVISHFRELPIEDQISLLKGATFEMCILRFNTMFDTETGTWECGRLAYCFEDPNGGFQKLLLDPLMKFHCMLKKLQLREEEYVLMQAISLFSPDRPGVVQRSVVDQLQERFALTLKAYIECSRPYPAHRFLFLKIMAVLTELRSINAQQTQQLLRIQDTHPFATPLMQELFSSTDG
# [3] = qHTS assay for small molecule activators of the human pregnane X receptor (PXR) signaling pathway (AID 720659; call rule not given here)
smiles,measurement,setting,value
O=C(CSc1nc2c(c(=O)n1-c1ccccc1)SCC2)Nc1ccc(-c2ccccc2)cn1,Potency,Tov-21-G,0.316 µM (active)
same,Potency,Tov112D,0.158 µM (active)
CCOc1cc(N2CCC(O)CC2)ccc1Nc1ncc2c(n1)N(C1CCCC1)CCC(=O)N2C,Potency,SKOV3,8.91 µM (active)
same,Potency,Tov112D,inactive
Cc1ncc(CCCN(C)C)cc1Nc1ncc2c(n1)-c1ccc(C(F)(F)F)cc1NC(=S)C2,Potency,Tov-21-G,inactive
O=C(NOCC(O)CO)c1ccc(F)c(F)c1Nc1ccc(I)cc1F (configuration not stated),Potency,SKOV3,inactive
same,Potency,Tov112D,inactive
Cc1cc(N2CCN([C@@H]3CN[C@H](C(=O)N4CCSC4)C3)CC2)n(-c2ccccc2)n1,Potency,Tov-21-G,inactive
same,Potency,Tov112D,inactive
O=C(CC1C(=O)Nc2ccccc21)OC[C@H]1O[C@@H](OCCc2ccc(O)cc2)[C@H](O)[C@@H](O)[C@@H]1O (some centres not stated),Potency,Tov-21-G,inactive
same,Potency,Tov112D,inactive
C=C1CCC2C(C)(C)C(O)CCC2(C)C1CCC(C)CCOC(C)=O (configuration not stated),Potency,Tov-21-G,inactive
same,Potency,Tov112D,inactive
CN1CCN(C(=O)c2ccc3cc(CCNc4ncnc5ccc(C#N)cc45)ccc3c2)CC1,Potency,Tov-21-G,inactive
same,Potency,Tov112D,inactive
same,"activity change, negative = inhibition",[1]; Viability,5.79%
CC(C)(C)Nc1nc(Nc2ccc(C(N)=O)cc2)cc(N)c1C#N,Potency,Tov112D,inactive
C[C@H]1Oc2cc(cnc2N)-c2c(nn(C)c2C#N)CN(C)C(=O)c2ccc(F)cc21,Potency,Tov112D,inactive
same,"activity change, negative = inhibition",[1]; HiBiT,-24.3%
same,"activity change, negative = inhibition",[1]; Viability,-27.7%
COc1cccc(Nc2ncnn3ccc(CN4CC[C@@H](N)[C@H](O)C4)c23)c1,Potency,Tov-21-G,5.62 µM (active)
same,Potency,[1]; HiBiT,6.25 µM (active)
C=C(C)C(=O)O[C@H]1C[C@@](C)(O)C(=O)CC(O)/C(C)=C\[C@H]2OC(=O)C(=C)[C@H]12 (some centres not stated),Potency,Tov112D,inactive
C[C@@H]1C[C@H]2O[C@@H]2/C=C\C=C\C(=O)Cc2c(Cl)c(O)cc(O)c2C(=O)O1,"activity change, negative = cytotoxicity",Tov112D,-26.2% [at 11.6 µM]
CN1CCC(Nc2nc(Nc3ccc(Oc4ccccc4)cc3)c3c(=O)[nH]cc(Br)c3n2)CC1,Potency,Tov-21-G,inactive
same,Potency,Tov112D,inactive
CCS(=O)(=O)N1CCN(c2ccc(Nc3ncc(C(N)=O)c(NC4CC4)n3)cc2)CC1,Potency,Tov112D,inactive
same,Potency,[1]; HiBiT,1.98 µM (active)
same,"activity change, negative = inhibition",[1]; Viability,5.56%
CC1CCC23COC(=O)C2=CC(O)CC3C1(C)CCC1=CC(O)OC1=O (configuration not stated),Potency,Tov-21-G,inactive
same,Potency,Tov112D,inactive
Cc1c[nH]c2nccc(Oc3c(F)cc(Nc4cc(Cl)nc(N)n4)cc3F)c12,Potency,Tov112D,7.94 µM (active)
CC(=O)OC1C(=O)C2(C)C(O)CC3OCC3(OC(C)=O)C2C(OC(=O)c2ccccc2)C2(O)CC(OC(=O)C(O)C(NC(=O)c3ccccc3)c3ccccc3)C(C)=C1C2(C)C (configuration not stated),Potency,Tov112D,inactive
C/C(=C\CCC(C)CCO)C(=O)OC1(C)CCC2C(C(=O)O)=COC(OC3OC(CO)C(O)C(O)C3O)C21 (configuration not stated),Potency,Tov-21-G,inactive
same,Potency,Tov112D,inactive
CC[C@H](C)[C@H](NC(=O)[C@H]([C@@H](C)CC)N(C)C(C)=O)C(=O)N[C@H](C(=O)N[C@@H](CC(C)C)C(=O)[C@@]1(C)CO1)[C@@H](C)O,Potency,Tov112D,0.1 µM (active)
N#Cc1ccc(-c2cnc3[nH]cc(NC(=O)c4cccnc4)c3c2)cc1,Potency,Tov112D,inactive
CCCCc1ccc(C(=O)Nc2cc(-c3ccc(Cl)cc3)nn2-c2ccc(Cl)cc2)cc1,Potency,Tov-21-G,inactive
same,Potency,Tov112D,inactive
CCN1CCN(Cc2ccc(NC(=O)Nc3ccc(Oc4cc(NC)ncn4)cc3)cc2C(F)(F)F)CC1,Potency,[1]; HiBiT,5.57 µM (active)
same,"activity change, negative = inhibition",[1]; Viability,-17.1%
C#CC[C@H](c1nc2cc(Cl)ccc2c(=O)n1Nc1ccccc1)N(CCCN)C(=O)c1cccc(Cl)c1F,Potency,Tov112D,0.355 µM (active)
CN1CCN(c2ccc(C(=O)Nc3n[nH]c4ccc(Cc5cc(F)cc(F)c5)cc34)c(NC3CCOCC3)c2)CC1,Potency,Tov-21-G,inactive
same,Potency,Tov112D,inactive
same,Potency,[1]; HiBiT,17.6 µM (active)
same,Potency,[1]; Viability,27.9 µM (active)
CN(C)C/C=C/C(=O)Nc1cccc(C(=O)Nc2ccc(Nc3nccc(-c4cccnc4)n3)cc2)c1,Potency,Tov112D,10 µM (active)
C=C1C(=O)OC2/C=C(\CO)CC/C=C(\C=O)CC(OC(=O)CC(C)C)C12 (configuration not stated),Potency,Tov112D,inactive
CCN1CCN(Cc2ccc(Nc3ncc(F)c(-c4cc(F)c5nc(C)n(C(C)C)c5c4)n3)nc2)CC1,Potency,Tov112D,inactive
same,Potency,[1]; HiBiT,8.83 µM (active)
same,Potency,[1]; Viability,22.2 µM (active)
COc1cc2ncnc(Nc3cccc(Cl)c3F)c2cc1OC(=O)N1CCN(C)C[C@H]1C,Potency,Tov112D,22.4 µM (active)
CS(=O)(=O)NCC1CCC(Nc2nc3c(s2)CCSc2ccccc2-3)CC1 (configuration not stated),Potency,Tov-21-G,inactive
same,Potency,Tov112D,inactive
C/C=C/c1ccc(O[C@@H]2O[C@H](CO)[C@@H](O)[C@H](O)[C@H]2O)c(OC)c1,Potency,Tov112D,inactive
N#Cc1cc(F)cc(-c2nc(-c3ccccn3)no2)c1,Potency,Tov112D,inactive
C/C=C/c1ccc2oc(-c3ccc(O)c(OC)c3)c(C)c2c1,Potency,Tov-21-G,inactive
same,Potency,Tov112D,inactive
CCN(CC)c1ccc2c(O)c(C=Nc3ccc(CC(=O)O)c(-c4c5c(nc6ccccc46)CCC(C(=O)NN)C5)c3)c(=O)oc2c1 (configuration not stated),Potency,Tov112D,inactive
O=C(c1cccc(Cl)c1F)N1CCN(Cc2cccc(Nc3nccs3)n2)CC1,Potency,Tov112D,0.891 µM (active)
Cc1ccc(N)cc1O,Potency,astro,inactive
same,max response,[2],0.897%
same,outcome,[3],inactive
Cc1cc(N(C)C)ccc1-c1nc2ccc(-c3nc4ccc(N5CCN(C)CC5)cc4[nH]3)cc2[nH]1,Potency,Tov-21-G,inactive
same,Potency,Tov112D,inactive
COc1cc2ncnc(Nc3cccc(O)c3)c2cc1OC,Potency,Tov-21-G,15.8 µM (active)
same,Potency,Tov112D,inactive
CC(C)[C@@](C)(O)[C@@H]1CN(c2nc(-c3[nH]nc4ncccc34)c(F)cc2Cl)CCN1,Potency,Tov112D,inactive
C=C1C(=O)O[C@@H]2[C@H]1CCC(C)=C1CCC(=O)O[C@]12C,Potency,Tov112D,inactive
C=C(C)C(=O)OC1CC2(C)OC(=CC2=O)C(=C)CC2OC(=O)C(COC)C12 (configuration not stated),Potency,Tov112D,inactive
O=C(c1ccccc1)c1ccc2nc(NC(=O)c3csc(C4CCN(c5ncnc6ccsc56)CC4)n3)[nH]c2c1,Potency,Tov112D,12.6 µM (active)
COc1ccc(C(=O)Nc2ncc(-c3ccc(C(=O)O)cc3)s2)cc1,Potency,Tov-21-G,14.1 µM (active)
same,Potency,Tov112D,14.1 µM (active)
COc1cc2ncnc(N3CCC(Oc4cnc5ccccc5n4)C3)c2cc1OC (configuration not stated),Potency,Tov112D,1 µM (active)
C=C1C(=O)O[C@H]2C1[C@H](OC(=O)/C(=C/CO)COC(=O)/C(C)=C/CO)CC(=C)[C@@H]1CC(=O)[C@@H](C)[C@@H]12 (some centres not stated),Potency,Tov112D,inactive
Cc1cccc(/C=N/Nc2cc(N3CCOCC3)n3nc(-c4ccncc4)cc3n2)c1,Potency,Tov112D,3.98 µM (active)
CCC(C)C(=O)OC1CC(O)C23C4OCC5(C(O)CC2C1(C)C(O)O4)C3C(=O)CC1(C)C(c2ccoc2)CC2OC215 (configuration not stated),Potency,Tov112D,11.2 µM (active)
